# Assay outcomes: PubChem, Center for Chemical Genomics, University of Michigan
# Dicer inh: inhibitors of human Dicer processing of pre-microRNA. z-score at 25 µM. cat-ELCCA pre-miR-21 Dicer processing, chemiluminescence; hits give high values. Q9UPY3. hit rate 6% among 47,000; in the data active means z-score above about 3, passing the limit was not always enough;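 further: plate controls were vehicle for no effect and no enzyme for full effect; higher signal means more uncleaved substrate so more Dicer inhibition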
# Numbers without * were called inactive. Shown is part of a subset that was picked to be rich in hits.
SMILES,Dicer inh
CN(C)Cc1c(O)ccc2c(=O)c(Oc3ccc4ccccc4c3)c(C(F)(F)F)oc12,-0.51
COC(=O)/C=C(\Nc1ccsc1C(=O)OC)C(=O)OC,-0.76
Oc1ccccc1C1=NN2C(C1)c1cc(Cl)ccc1OC2c1ccncc1 (centres undefined),2.6
N#Cc1c(NC(=O)C2Cc3ccccc3CN2S(=O)(=O)c2ccc(F)cc2)sc2c1CCCC2 (centres undefined),-1.2
O=C1SC(Nc2ccccc2F)C(=O)N1c1ccccc1 (centres undefined),3.4*
C=CCNc1oc(-c2ccc(C)cc2)nc1C#N,-0.92
O=C(CSc1nnnn1-c1cccc(Cl)c1)Nc1ccc2c(c1)OCO2,-0.83
COc1ccc(OCCNC(=O)NS(=O)(=O)c2ccc(C)cc2)cc1,-0.63
O=C(Cn1c(=O)oc2ccccc21)Nc1nnc(SCc2ccccc2)s1,3*
CC(=C\c1ccc(Cl)cc1)/C(C)=N/O,0.12
CCOc1ccc(S(=O)(=O)N2c3ccc(C)cc3C(C)=CC2(C)C)cc1,3.5*
CS(=O)(=O)N1CCCc2ccccc21,-0.37
Cc1cc(C(F)(F)F)nc2c(Cl)c(C3CC3)nn12,21
Cc1cc(Br)c(NC(=S)NNc2ccccc2)c(Br)c1,3.9
COC(=O)c1cc2cc(OC)ccc2[nH]1,1.5
CC(C#N)(Nc1ccccc1)c1ccncc1 (centres undefined),3.4*
Cc1ccc(CNCc2ccc3c(c2)OCO3)cc1,0.29
CN(C)C(=O)c1ccc(C(C)(C)C)cc1,0.31
CNS(=O)(=O)c1cc(-c2nnc(Nc3ccc4c(c3)OCO4)c3ccccc23)ccc1C,4.8*
CCCCNC(=O)NC1Cc2ccccc2C1,-0.91
CCCNS(=O)(=O)c1ccc(C)c(-c2nnc3c4ccccc4c(C)nn23)c1,4.3*
Cc1ccnc(NC(c2cc(C)ccc2O)c2ccc3cccnc3c2O)c1 (centres undefined),11*
CCCNC(=O)c1nn2c(c1Cl)NC(c1cccs1)CC2C(F)(F)F (centres undefined),2.1
Cc1cccc(C)c1NC(=O)NCc1ccccc1,2
COc1ccc(-c2cc(-c3ccccc3)[nH]c(=O)c2C#N)cc1,-1.3
SMILES,Dicer inh
COc1ccccc1C(=O)CC1(O)C(=O)N(C(C)C)c2ccccc21 (centres undefined),0.81
O=C(ON(Cc1ccc(Cl)cc1)Cc1ccc(Cl)cc1)c1ccc(Cl)cc1Cl,2.5
COc1ccc(NC(=O)N2c3ccccc3Sc3ccccc32)cc1OC,-1.1
CN(C)CCCNC(=O)c1cc2ccccc2[nH]1,0.92
CCOC(=O)NNC(=S)Nc1cccc(C)c1,3.8*
COc1ccc(NC(=O)CC(C)(C)CC(=O)O)cc1OC,-2.9
CCCc1c(C(=O)Nc2ccc(Cl)cc2)cnn1C,0.91
COc1ccc(-c2cc(-c3ccc(C)cc3)[nH]c(=S)c2C#N)cc1,0.56
COc1ccccc1N=C(N)SCc1ccccc1,5.9*
Cc1c(Cc2ccccc2Cl)c(NCCCn2ccnc2)n2c(nc3ccccc32)c1C#N,-0.6
O=C(NCc1cccs1)Nc1cc2ccccc2s1,-1.3
Cn1c(-c2ccc3nc(-c4ccc(N)cc4)[nH]c3c2)nc2cc(N)ccc21,5.7*
COc1ccc(-c2c(C(F)(F)F)nn3c(C)c(-c4ccccc4)c(C)nc23)cc1,-1.5
O=C(Nc1cc(C(F)(F)F)cc(C(F)(F)F)c1)Nc1cc2ccccc2s1,3*
Fc1ccccc1CSc1nc2ccccc2o1,1.2
Cc1ccnc(NC(c2ccccc2F)c2ccc3cccnc3c2O)c1 (centres undefined),4.3
Cc1ccc(-c2cnc(NCc3cc(Br)ccc3F)n2C)cc1,3.6
CC(C)(C)OC(=O)CCNC(=O)Nc1cccc2ccccc12,0.29
C=C(C)Cn1c(COc2ccc(OC)cc2)nc2ccccc21,0.6
N/C(=N\OC(=O)Nc1ccc(Cl)cc1)c1ncc([N+](=O)[O-])s1,-2.5
O=C(Nc1ccccc1Oc1ccc(Cl)cc1Cl)c1cc(Cl)sc1Cl,-0.24
O=C(CCC(=O)c1ccc2c(c1)OCCO2)OCC(=O)c1ccc(F)cc1,-0.17
O=C(CC1SC(=Nc2ccc(C3CCCCC3)cc2)NC1=O)Nc1ccc(C2CCCCC2)cc1 (centres undefined),0.93
Cc1ccc(S(=O)(=O)N2CN3CN(C2)CN(S(=O)(=O)c2ccc(C)cc2)C3)cc1,-1.4
O=C(OCc1ccc(Cl)cc1)c1cnc(NNC(=O)C(F)(F)F)nc1C(F)(F)F,3.4*
SMILES,Dicer inh
C=C(C)CSc1nnc2[nH]c(=O)cc(N)n12,2.9
O=c1sc(-c2ccccc2)ncc1-c1ccccc1,-0.08
O=C(Nc1ccc2ccccc2n1)C1CCCCC1,5.1*
CN(C)/C=C/C=C1\N=C(c2ccccc2)OC1=O,0.68
CCCCCOC(=O)CSc1nc2ccccc2s1,-0.75
O=C1C(=O)C(c2ccccc2)C(=O)C1c1ccccc1 (centres undefined),1.6
CCOC(=O)N1CCN(CC(O)COCc2ccc3c(c2)OCO3)CC1 (centres undefined),3.2*
Cc1cc(F)ccc1S(=O)(=O)N(C(=O)c1cccnc1)c1ccc2oc(=O)sc2c1,4.8*
CC(C)(C)OC(=O)N[C@@H](Cc1ccccc1)c1n[nH]c(=S)o1,-0.86
O=c1[nH]cnc2c1sc1nnc(-c3ccccc3)c(-c3ccccc3)c12,1.9
Cc1c(/C=C/c2ccnc(SCc3cccc(Cl)c3)n2)sc2ccccc12,0.01
CCc1ccc(S(=O)(=O)N(C(=O)c2cccnc2)c2ccc3oc(=O)sc3c2)cc1,6.2*
CN1CCN(CC(=O)N2c3ccccc3Sc3ccc(Cl)cc32)CC1,1.3
O=C(O)[C@H]1CCCC[C@H]1C(=O)NCCC1=CCCCC1,-0.86
COc1ccc(/C=N/Nc2ncnc3sc4c(c23)CCCC4)cc1,6.5
O=S(=O)(Nc1ccc2c(c1)OCCO2)c1cc(S(=O)(=O)c2ccccc2)cs1,2.4
O=c1c(OS(=O)(=O)Cc2ccccc2)c(-c2ccccc2)oc2ccccc12,-0.02
CN(C)CCN1C(=O)C(=O)c2ccccc21,-1.5
NNC(=O)c1nc2ccccc2c(=O)[nH]1,-0.1
NC(Cc1c[nH]c2ccc(Br)cc12)C(=O)O (centres undefined),-0.81
O=[N+]([O-])c1cc(C(F)(F)F)ccc1Oc1ccc(SC(F)(F)F)cc1,-0.52
Cc1c(S(=O)(=O)c2ccc(Cl)cc2)csc1C(=O)N1CCN(c2ccc(C(F)(F)F)cn2)CC1,-0.37
COC(=O)c1cnc(Sc2n[nH]c(-c3ccccc3)n2)c([N+](=O)[O-])c1,-0.35
CCOC(=O)c1sc(SC)c2c1CC/C(=C\N(C)C)C2=O,-7
CCCOc1ccc(N2C(=O)C3C4C=CC(C)(O4)C3C2=O)cc1 (centres undefined),-1.3
O=C1C=C(Nc2cccc(O)c2)c2ccccc2C1=O,-5.4
O=C(CC1(O)C(=O)Nc2ccc(Cl)cc21)c1ccccc1 (centres undefined),3
Cc1[nH][nH]c(=O)c1C(c1c(C)[nH][nH]c1=O)c1c[nH]c2ccccc12,-6.8
